Screening data (PubChem)
An excerpt weighted towards active compounds, which were near 3.8% of everything screened.
NTMT1 inhibitor = Primary qHTS for Inhibitors of N-terminal methyltransferase 1 (NTMT1): MTaseGlo Assay; N-terminal Xaa-Pro-Lys N-methyltransferase 1 (Homo sapiens), Q9BV86; Potency, µM (series often up to 114 µM), without a hit: at the highest dose activity change, negative = inhibition, hits mostly inhibitors; NTMT1 MTase-Glo SAH luminescence, purified enzyme; actives 2.5% (n = 59,000);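 also: potency is read from the fitted curve at half-maximal effect; plate controls were DMSO vehicle for no effect and no enzyme for full effect; nearly all actives have a fitted effect of over 65% in size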
Target sequence (Q9BV86 whole entry, looked up): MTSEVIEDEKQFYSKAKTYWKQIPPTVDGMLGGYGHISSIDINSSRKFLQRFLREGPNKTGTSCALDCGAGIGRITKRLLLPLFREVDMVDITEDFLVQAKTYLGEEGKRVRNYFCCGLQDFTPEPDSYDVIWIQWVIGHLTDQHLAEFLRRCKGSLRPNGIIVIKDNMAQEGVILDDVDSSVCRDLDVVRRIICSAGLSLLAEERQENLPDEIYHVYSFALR
B2AR arrestin ag = qHTS assay of beta-arrestin-biased ligands of beta2-adrenergic receptor: NCGC Sytravon Library Screen. Beta-2 adrenergic receptor (Homo sapiens), P07550. HTLA Tango cells, beta-arrestin recruitment, luciferase luminescence, 18 h. Potency, µM (titrated, usually from 46.1 µM), hits mostly activators. 44,000 tested, under 10 active. AID 1347077, 2019;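 also: potency is read from the fitted curve at half-maximal effect; 0% = DMSO and full agonism = EC100 isoproterenol or metaproterenol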
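Tango cells expressing recombinant beta2-AR and beta-arrestin were treated with compounds (up to 46 microM titration) in DMEM with 1% FBS for 18 hr at 37 degrees C. Beta-arrestin recruitment drove tTA-dependent luciferase, read by luminescence; curves were fitted and classed.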
SKOV3 invasion = Primary qHTS assay for Inhibitors of ovarian cancer metastasis using an organotypic tumor microenvironment (TME) model; SKOV3ip1-GFP adhesion/invasion on 3D omental model, fluorescence; Potency, µM (titrated, usually from 45.8 µM), for the others: at the highest dose activity change, negative = inhibition, hits mostly inhibitors; actives 0.1% (n = 46,000);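 also: potency is read from the fitted curve at half-maximal effect; plate controls were DMSO wells for no effect and tomatine positive control wells for full effect; nearly all actives have a fitted effect of over 65% in size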
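Primary human omental fibroblast/mesothelial 3D culture pre-formed 48 h. SKOV3ip1-GFP cells added with compounds (0.36-46 umol/L), incubated 2 h RT/16 h 37 C, fixed; GFP cells quantified at 488/509 nm.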
GALK inhibitor = qHTS Assay for Inhibitors of Human Galactokinase (GALK): NCGC Sytravon Library Screen; P51570; AID 1347072, 2019; 44,000 tested, under 10 active; Potency, µM (highest dose often 57.5 µM), for the others: at the highest dose activity, negative = inhibition, most hits filed as inhibitors; recombinant GALK, Kinase-Glo ATP luminescence, 1 h;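 also: plate controls were full GALK reaction for no effect and reaction lacking GALK for full effect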
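Reactions with and without enzyme served as controls. GALK at 5 nM phosphorylates 100 uM galactose using 35 uM ATP (HEPES pH 8.0, Mg2+) for 1 h at RT, with luminescence read 10 min after adding Kinase-Glo Plus.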
DRV1 agonist = qHTS for Agonists of Human Resolvin D1 Receptor DRV1; Probable G-protein coupled receptor 32 (Homo sapiens), O75388; CHO-K1 GPR32 beta-arrestin PathHunter luminescence, 90 min; zero percent set by DMSO-only wells; activation, % at 76.9 µM; actives 2.5% (n = 48,000);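 active = activation of at least 60% and not above a set upper limit, about 1 call in 100 departs from these limits; inconclusive = activation of 40% to 60%, or above that upper limit; inactive = activation under 40%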; also: 0% is about no effect
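Cells are plated overnight, treated with compounds in DMSO for 90 minutes at 37 °C, and developed with PathHunter detection reagent for 1 hour before luminescence is read; signal reflects beta-arrestin binding to GPR32 in engineered CHO-K1 cells.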
PTAP-TSG101 blk = qHTS Validation Assay for Inhibitors of HIV-1 Budding by Blocking the Interaction of PTAP/TSG101: Sytravon Library Screen | Tumor susceptibility gene 101 protein (Homo sapiens), Q99816 | Fluorescence polarization, FITC-PTAP peptide/Tsg101, 20 min | Potency, µM (series often up to 115 µM), hits mostly inhibitors | 44,000 tested, under 10 active | AID 1347069, 2019; also: potency is read from the fitted curve at half-maximal effect; 0% is about no effect
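FITC-labeled PTAP peptide (50 nM final) binding to Tsg101 binding domain (10 uM final) read by fluorescence polarization after 20 min at r.t. in HEPES pH 7.5 buffer. Actives by CRC class, <25 µM.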
An asterisk follows results filed as active; i = inactive; ? = inconclusive; / = no result given; ! = repeats disagree. Unless noted, calls follow the shape of the dose curve; as a rule, active = well fitted curve in the direction sought with a large enough effect; inconclusive = small, poorly fitted or top-dose-only effect, or another doubt; inactive = no such curve, though single readings can be large; an effect the other way counts as inactive or inconclusive.

SMILES | NTMT1 inhibitor | B2AR arrestin ag | SKOV3 invasion | GALK inhibitor | DRV1 agonist | PTAP-TSG101 blk
CCc1c(C)nc2nc(-c3ccccc3)nn2c1NCc1ccc(C)cc1 | -8% | i | 20% | 0% | 72* | i
CN1CCc2c(sc3c2C(=O)NC(c2ccc(OC(=O)c4ccc(Cl)cc4)cc2)N3)C1 (stereo unspecified) | -4% | i | -21% | -1% | 33 | i
Cc1ccc(-n2ncc3c(Nc4cccc(C(F)(F)F)c4)ncnc32)cc1C | 11% | i | -7% | 0% | 94* | i
O=C(NC1CCCC1)c1ccc2c(=O)n(Cc3ccccc3)c(SCc3cccc([N+](=O)[O-])c3)nc2c1 | -9% | i | 8% | 3% | -8 | i
Cc1cc2c(cc1C)NC(CC(=O)Nc1cccc(Cl)c1)C(=O)N2 (stereo unspecified) | 20% | i | i | -3% | -20 | i
COc1cccc(-c2nn3c(=O)cc(CN4CCN(C(=O)/C=C/c5ccccc5)CC4)nc3s2)c1 | 8% | i | i | 0% | 46 | i
Cc1ccc(Cl)cc1N1CCN(CCNC(=O)Nc2ccccc2Cl)CC1 | 89µM* | i | 112% | 4% | -5 | i
CN(C)C=NC(=O)c1cc2c(n(-c3ccccc3)c1=O)CC(C)(C)CC2=O | 6% | i | 7% | 1% | 3 | i
Cc1ccc(C(=O)Nc2nc(-c3nnn(-c4cccc(Cl)c4C)c3C)ns2)cc1C | 11% | i | i | 0% | 23 | i
CCN(CCCNC(=O)c1cc2c(=O)[nH]c3ccc(C)cc3c2s1)Cc1ccccc1 | 50µM* | i | ? | 7% | -17 | i
COCCN1C(=O)c2[nH]nc(-c3cc(C)ccc3O)c2C1c1ccc(C(C)C)cc1 (stereo unspecified) | 5% | i | ? | -1% | 25 | i
Cc1ccc(Nc2c(-c3ccc(O)cc3)nc3cccc(C)n23)cc1 | ? | i | -27% | 2% | 117* | i
CCc1cccc(C)c1NC(=O)CSc1nnc(N)s1 | -5% | i | 16% | -1% | 94* | i
CCCCC(CC)CNC(=O)CCCc1nnc2n(CCC)c(=O)c3sccc3n12 (stereo unspecified) | 9% | i | 2% | 1% | 80* | i
Cc1cccc(CN2CCN(C(c3ccccc3)c3ccc(Cl)cc3)CC2)c1 (stereo unspecified) | 32µM*! | / | -11% | / | 3 | /
CCC(Oc1ccccc1)C(=O)N1CCN(Cc2cc(=O)n3nc(-c4cccc(C)c4)sc3n2)CC1 (stereo unspecified) | -9% | i | 4% | 1% | 61* | i
Cc1cc(Cl)ccc1OCC(=O)N1CCC(c2nc3ccccc3s2)CC1 | 1% | i | i | -11% | ? | i
